A549 viability: counter-screen for Nrf2 inhibitors: cytotoxicity in A549 cells | A549 ARE-Fluc cells, CellTiter-Fluor viability, 18-24 h | Potency, µM (top dose mostly 46 µM), inactives show at the top dose activity change, negative = cytotoxicity, actives largely listed as inhibitors | 390,000 tested, 0.16% active | AID 504648; note: potency is the fitted concentration of half-maximal effect; % is set by controls: 0 for no effect and ±100 for the full control effect
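A549 ARE-Fluc cells in 5% FBS OPTI-MEM, 5000 cells/well, rested 2 h then exposed to compounds in concentration-response for 18-24 h at 37 °C. Viability by CellTiter-Fluor fluorescence (Ex 405/Em 525) after 30 min; luciferase luminescence (BugLite, 15 min, RT) read afterwards.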
ERG Ets-DNA blk: ERG Ets/DNA interaction inhibition. P11308. Potency, µM (series often up to 76.9 µM), for inactives: top-dose FP activity, negative = inhibition, actives largely listed as inhibitors. fluorescence polarization, His-ERG Ets domain / labelled DNA. 370,000 tested, 0.028% active. AID 624246; active = well fitted inhibition curve with a large enough effect in the polarisation, with a control signal flat; inconclusive = small, poorly fitted or top-dose-only effect, or effect the other way, or a change in a side signal; inactive = no such curve, though single readings can be large or run the other way; the % refers to the polarisation;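 note: polarization taken with two DNA probes labelled with fluorescein and Texas red; potency is the fitted concentration of half-maximal effect; % of control where 0% means no effect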
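His-tagged ERG Ets domain (1 uM in the protein solution; 300mM KCl, 50mM Tris-HCl, 1mM EDTA, 1mM DTT, pH 7.5) received compound, then a probe mix of 5 nM fluorescein-DNA and 100nM Texas-615-DNA. Fluorescence polarization was read for both dyes.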
Nrf2 block: inhibitors of Nrf2 signaling. A549 ARE-Fluc reporter, luciferase luminescence, 18-24 h. Potency, µM (doses to about 46 µM), for the others: at the highest dose activity change, negative = inhibition, hits mostly inhibitors. 360,000 tested, 2.1% active; note: potency is the fitted concentration of half-maximal effect; % is set by controls: 0 for no effect and ±100 for the full control effect; nearly all actives have a fitted effect of over 60% in size
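A549 ARE_Fluc cells (5000/well, 5% FBS OPTI-MEM) pre-incubated 2 h, then treated with compounds 18-24 h at 37C/5% CO2 in concentration-response. CellTiter-Fluor viability read first; BugLite luciferase luminescence after 15 min at room temperature gives Nrf2 activity.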
LDHA block: inhibitors of human lactate dehydrogenase A; activity change, % (values are at about 110 or 230 µM); purified LDHA, NADH/diaphorase-resazurin fluorescence; hits give low values; 480,000 tested, 0.15% active; P00338; AID 1347041; in the data active = activity change below about -30%; inconclusive = mostly about -25% to -30%;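 note: plate controls were DMSO wells for no effect and wells without enzyme for full effect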
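Remaining NADH was detected by diaphorase (0.133 mg/mL) converting 37 µM resazurin to fluorescent resorufin, read at 0 and 20 minutes. The preceding 5-minute room-temperature reaction used 2 nM LDHA, 0.2 mM sodium pyruvate and 0.06 mM NADH at pH 7.4.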
Nrf2 activator: Nrf2 pathway activation | AREc32 ARE-luciferase reporter (MCF7-derived line), luminescence, 24 h | Potency, µM (highest dose often 46.1 µM), for the others: at the top dose activation, hits mostly activators | 410,000 tested, 0.31% active; note: potency is the fitted concentration of half-maximal effect; % of control where 0% means no effect; nearly all actives have a fitted effect of over 65% in size
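Each well held 1000 AREc32 cells, which were incubated with compound for 24 hr at 37 deg C after overnight attachment, and ARE reporter activity was quantified by firefly luciferase luminescence.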
ALOX12 inh: ALOX12 (human) lipoxygenase inhibition. purified 12hLO, xylenol orange hydroperoxide absorbance. AID 1671190. 580,000 tested, 1.1% active. Potency, µM (titrated, usually from 108 µM), inactives show top-dose activity change, negative = inhibition, most hits filed as inhibitors; note: potency is the fitted concentration of half-maximal effect; % is set by controls: 0 for no effect and ±100 for the full control effect
Target sequence (P18054 whole entry, looked up): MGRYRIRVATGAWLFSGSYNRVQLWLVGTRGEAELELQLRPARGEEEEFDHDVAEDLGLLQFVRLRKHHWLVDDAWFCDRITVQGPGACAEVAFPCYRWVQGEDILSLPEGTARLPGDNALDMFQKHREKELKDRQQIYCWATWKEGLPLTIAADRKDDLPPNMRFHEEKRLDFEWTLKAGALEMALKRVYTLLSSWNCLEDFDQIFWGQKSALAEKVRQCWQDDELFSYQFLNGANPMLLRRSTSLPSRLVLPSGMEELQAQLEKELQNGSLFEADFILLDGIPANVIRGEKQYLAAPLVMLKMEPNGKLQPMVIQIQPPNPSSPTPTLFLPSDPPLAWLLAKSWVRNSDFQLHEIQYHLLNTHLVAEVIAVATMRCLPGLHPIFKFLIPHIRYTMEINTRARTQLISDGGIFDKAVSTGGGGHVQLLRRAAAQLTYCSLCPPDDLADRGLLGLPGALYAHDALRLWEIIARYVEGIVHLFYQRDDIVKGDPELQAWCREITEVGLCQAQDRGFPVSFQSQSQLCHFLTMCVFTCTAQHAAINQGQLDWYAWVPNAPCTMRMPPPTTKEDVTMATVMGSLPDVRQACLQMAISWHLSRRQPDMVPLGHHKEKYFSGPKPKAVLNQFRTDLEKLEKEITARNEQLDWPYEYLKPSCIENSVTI
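Purified human 12hLO at 150 nM in 25 mM Hepes, 0.01% Triton X-100, pH 7.0, preincubated 15 min at room temperature with compound. Reaction started with 40 uM arachidonic acid, 30 min at room temperature. Hydroperoxide measured by Fe-xylenol orange, 573/405 nm absorbance ratio.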
Active calls of the source: *; ? = inconclusive; / = not tested or not shown; ! = a repeat was not active; [ ] = dose if it differs, or a comment. Compounds with a hit are over-represented: about 2.7% of the library has one in this group of screens. Unless noted, calls come from the whole dose curve; as a rule, active = well fitted curve in the direction sought with a large enough effect; inconclusive = small, poorly fitted or top-dose-only effect, or another doubt; inactive = no such curve, though single readings can be large; an effect the other way counts as inactive or inconclusive.

SMILES	A549 viability	ERG Ets-DNA blk	Nrf2 block	LDHA block	Nrf2 activator	ALOX12 inh
CCN(CC)c1ccc(/C=N/NS(=O)(=O)c2ccc(Cl)cc2)cc1	/	/	/	14.2	/	31.6µM*
CCOc1ccccc1NC(=O)Cc1nn(C)c(=O)c2ccccc12	/	/	/	9.5	/	6.8%
O=C(C1CCC1)N(C1CCCCC1)C1CCCCC1	/	/	/	-0.3	/	15.8%
COc1ccc(OC)c(-n2nnnc2SCC(=O)Nc2ccc3c(c2)OCCO3)c1	-12.1%	/	-14.5%	-9.7	0.3%	7.9%
CC(NC(=O)CCCc1c[nH]c2ccccc12)c1cccc(F)c1 (stereo not drawn)	/	/	/	7.1	/	?
CCN(CC)Cc1oc(CO)cc(=O)c1O	0.7%	2.1%	11.7%	7.6	0.1%	31.6µM*
COc1cc(OC)cc(C(=O)NC(C)(C)CC(C)(C)C)c1	/	/	/	0.1	/	-13.6%
Cc1ccc(NC(=O)CCC2CCCCC2)c(NC(=O)c2ccco2)c1	/	/	/	1.9	/	3.55µM*
O=C(O)CCNS(=O)(=O)c1ccc(C(=O)/C=C/c2ccccc2Cl)cc1	/	/	/	-6.1	/	?
CC1=C(c2ccc(C)c(C)c2)S(=O)(=O)NC1=NC(C)C12CC3CC(CC(C3)C1)C2 (stereo not drawn)	/	/	/	-5.0	/	-0.7%
CC(C(=O)N1CCc2ccccc21)N1CCN(c2ccccn2)CC1 (stereo not drawn)	2.8%	/	-0.9%	-3.2	-0.2%	8.5%
N#CC(C(=O)C1c2ccccc2Oc2ccccc21)c1nc2ccccc2[nH]1 (stereo not drawn)	/	/	/	-18.8	/	29.2%
Cc1ccc(/C=N/NC(=O)c2cc(-c3ccccc3)nc3ccccc23)o1	-3.5%	0.9%	?	-2.8	0.0%	-20.5%
CCC1CN(C(=O)NCc2ccc(C)cc2)c2ccccc2O1 (stereo not drawn)	6.3%	-5.9%	?	2.5	-0.6%	-5.1%
CCN(Cc1ccco1)C(=O)c1cc2cc(Br)ccc2[nH]1	/	/	/	5.3	/	17.8µM*
CCOC(=O)c1ccc(NC(=O)c2nc(S(=O)(=O)Cc3ccccc3)ncc2Cl)cc1	?	7.6%	?	-3.2	3.16µM*	-0.6%
CCNc1c(NS(=O)(=O)c2ccc(F)c(F)c2)c(=O)oc2ccccc12	/	/	/	-5.8	/	?
CC(=O)C1=C(O)C(=CC=Cc2ccccc2)OC1=O	/	/	/	8.3	17.4%	15.8µM*
Cc1ccc(C(=O)N2CCC3(CC2)NC(=O)N(c2ccccc2Cl)N3)c(C)c1	/	/	/	/	/	2.24µM*
COc1ccc(Oc2nc3c(c(=O)n(C)c(=O)n3C)n2Cc2cccc(OC)c2)cc1	-1.5%	4.3%	-5.8%	-3.3	-0.3%	2.6%
COc1cc(NS(=O)(=O)c2ccc(NC(=O)c3ccc(OC)c(Br)c3)cc2)nc(OC)n1	18.3%	-6.8%	?	-49.8*	2.8%	?
O=C(Cc1ccc(Cl)cc1)Nc1cccc(S(=O)(=O)Nc2ccccc2F)c1	-2.0%	7.8%	?	-7.1	3.4%	-7.4%
CC(=O)Nc1ccc(C(=O)N/N=C/c2cc(Br)cc(Br)c2O)cc1	-11.7%	-16.2%	14.6µM*	-11.5	-0.9%	-4.3%
COc1ccc(-n2ncc3c(NCC(C)C)ncnc32)cc1	8.7%	11.4%	/	0.6	-0.3%	6.31µM*
CCNC(=S)NCc1ccc(Cl)cc1	-1.7%	-0.6%	-8.0%	-4.5	0.0%	0.0%
SMILES	A549 viability	ERG Ets-DNA blk	Nrf2 block	LDHA block	Nrf2 activator	ALOX12 inh
Cc1cc(=O)oc2cc(NC(=O)Cc3ccccc3F)ccc12	/	/	/	-8.9	/	39.8µM*
CCNC(=S)N/N=C(\C)c1cc2ccccc2o1	16.0%	1.3%	11.4%	-4.7	7.3%	?
CCCCCC(C)NC(=O)Nc1cc(C(F)(F)F)ccc1Cl (stereo not drawn)	/	/	/	-2.0	/	2.2%
O=C(NCCN1CCC(n2c(=O)[nH]c3ccccc32)CC1)c1ccc(Cl)c(Cl)c1	/	/	/	0.4	11.0%	31.6µM*
Cc1ccc(-c2cc(C(=O)NCc3ccco3)c3ccccc3n2)s1	11.6%	0.4%	/	1.4	?	25.1µM*!
CCc1nnc(NC(=O)c2cc(=O)c3cc(C)cc(C)c3o2)s1	/	/	/	-0.5	/	?
Cc1sc2ncnc(N3CCC(C(=O)Nc4ccc(Br)cc4Br)CC3)c2c1C	-13.2%	/	20.6µM*	-7.0	0.3%	-5.7%
O=C(CC1C(=O)NCCN1C(=O)c1ccc(Cl)cc1)Nc1ccc(F)cc1 (stereo not drawn)	8.3%	0.3%	5.3%	-2.1	-0.5%	?
Cc1nc2cccnc2n1-c1cccc(C(=O)N2CCN(c3ccc(Cl)cc3)CC2)c1	-19.9%	0.9%	18.4µM*	-1.1	-0.9%	-28.2%
COc1ccc(CCNC(=O)c2nc(SCc3ccccc3F)ncc2Cl)cc1OC	-12.3%	-1.2%	16.4µM*	-1.3	-0.4%	-5.2%
CCn1c(=O)cc(SCC(=O)Nc2ccc(OC)c(OC)c2)c2ccccc21	-26.1%	-14.4%	16.4µM*	0.7	1.4%	0.5%
O=C(COC(=O)/C=C/c1ccccc1[N+](=O)[O-])NCc1ccco1	6.0%	-0.6%	3.1%	1.0	14.1µM*	-2.8%
CCCOc1ccc(Cl)cc1/C=C1/C(=O)ON=C1C	-0.8%	7.1%	8.0%	-2.5	2.5%	?
O/N=c1/oc2cc3occ(-c4ccccc4)c3cc2c2c1CCC2	/	/	/	2.6	/	-7.7%
Cc1cc(I)c(-c2c(I)cc(C)c(N)c2C)c(C)c1N	/	/	/	5.3	/	-18.4%
O=C(CCn1c(=O)oc2cc(S(=O)(=O)N3CCCC3)ccc21)Nc1ccc(F)c(F)c1	/	/	/	-7.6	/	?
O=[N+]([O-])c1ccc(/C=N/Nc2nc(N3CCCC3)nc(N3CCCC3)n2)o1	?	-1.0%	23.1µM*	4.6	3.5%	4.8%
Cc1cc(OC(C)C(=O)Nc2ccncc2)ccc1Cl (stereo not drawn)	-3.0%	-13.7%	18.4µM*	0.0	-1.0%	14.8%
CSc1nnc(N2C(=O)C(O)=C(C(=O)c3ccco3)C2c2ccccc2)s1 (stereo not drawn)	4.0%	16.6%	-2.1%	-11.9	26.0%	?
C=C(C)CN1CCN(c2nc3c(c(=O)[nH]c(=O)n3C)n2Cc2cc(C)ccc2C)CC1	/	/	/	-0.9	/	?
COc1ccccc1NC(CC(=O)c1ccccc1)C(=O)OCC(=O)c1ccc(Br)cc1 (stereo not drawn)	0.2%	-6.5%	?	-10.8	22.4µM*	-6.6%
O=S(=O)(c1ccc(Cl)c(C(F)(F)F)c1)N1CCN(CC(O)COCC2CCCO2)CC1 (stereo not drawn)	4.2%	-9.4%	-9.0%	-19.1	-0.9%	0.562µM*
